A number with no mark means an inactive call. No rule for the calls is given here.
Potency is read from the fitted curve at half-maximal effect.

For the assay, the system named is HIV-1 nucleocapsid protein NCp7 (binding to TG oligonucleotide). In words: HIV Nucleocapsid (AID 346).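 Also: potency is for inhibitors that block NC binding and lower polarization.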 The settings on record: HIV-1 NC / fluorescein-TGTGTGTG probe, fluorescence polarization. How it is done:
NCGC Assay Overview: HIV-1 nucleocapsid protein (HIV-1 NC) is a small (6.5 kDa) basic zinc-finger protein which participates in packaging of viral genomic RNA. The spacing and metal-chelating residues (3 Cys, 1 His) of the Cys-X2-Cys-X4-His-X4-Cys Zn fingers are conserved among all known retroviruses (J. Med. Chem. 1998, 41, 1371-1381). HIV-1 NC was assayed for its binding to the consensus sequence single-stranded 5'-TGTGTGTG. […] High salt was included to increase the stringency of binding and inhibitor screen. Reducing agents and zinc were present to stabilize the nucleocapsid zinc-finger protein.
NCGC Assay Protocol Summary: Buffer. Hepes pH 7.5, 250mM NaCl, 1uM ZnCl2. 0.004% polyethylene glycol 20000. TCEP (100 uM) and 2-Mercaptoethanol (5 mM), added fresh the day of the experiment. Reagents/Controls. 10 nM TG4xF only in columns 3 and 4 as negative control. 10 nM TG4xF/100 nM HIV-1 NC in columns 1, 2, 5-48. Titration of control compound NSC-13778 (from 20 mM, then 1:2) pin-transferred to column 2. Assay Steps. Two uL of reagents were dispensed to 1536-well Kalypsys black plates. The plates were centrifuged for 1 min at 1000 rpm. Compounds and controls (20 nL) were transferred via Kalypsys PinTool. The plates were incubated for 1 hr at room temperature, and then read on ViewLux (Perkin-Elmer). High-throughput CCD imager using fluorescein polarization filter set and 45 seconds exposure time.
Background: Fluorescence polarisation rises when a labelled molecule tumbles more slowly, as on binding a larger partner.
For the compound `COc1ccccc1CN1CC2(CCN(C(=O)c3cccc(F)c3)CC2)C1`, the Potency is greater than 20 µM.

For the compound `COc1ccc2[nH]cc(CCNc3nc(-c4ccccc4OC)nc4ccccc34)c2c1`, the Potency is greater than 20 µM.

As to `CN(C)Cc1ccccc1-c1cncnc1Nc1ccccc1`, the Potency is greater than 20 µM.

Consider `CC(C)NC(=O)N1CC2(CCN(C(=O)c3cc(C(F)(F)F)cc(C(F)(F)F)c3)CC2)C1`, for which the Potency is greater than 20 µM.

Take `O=c1c(-c2ccc(F)cc2)nc2cnc(N3CCOCC3)nc2n1Cc1cccs1`: the Potency is greater than 20 µM.

As to `COc1cccc(-c2ccc3ncnc(NCCNC(C)=O)c3c2)c1`, the Potency was greater than 20 µM.

For `COc1ccc(C(=O)N2CCC[C@@]3(CCN(CC(C)C)C3)C2)cc1`, the Potency was greater than 20 µM.

With `Cc1noc(C)c1C(=O)N1CCC2(CC1)CCN(c1cccc(-c3ccccc3)c1)CC2`, the Potency was greater than 20 µM.

Regarding `N#Cc1cccc(-c2cc(NCc3cccs3)ncn2)c1`, the Potency is greater than 20 µM.

For `N#Cc1cccc(NC(=O)N2CC3(CCN(C(=O)c4cnccn4)CC3)C2)c1`, the Potency is greater than 20 µM.

As to `COCCn1c(=O)c(C)nc2cnc(Nc3cccc(OC)c3)nc21`, the Potency was greater than 20 µM.

Regarding `COCCNc1ncnc2ccc(-c3ccccc3C)cc12`, the Potency is greater than 20 µM.

For the compound `N#CCCn1c(=O)c(-c2cccc(C#N)c2)nc2cnc(N3CCOCC3)nc21`, the Potency is greater than 20 µM.

Regarding `FC(F)(F)c1ccccc1-c1cncnc1NCCc1cnc[nH]1`, the Potency is greater than 20 µM.

For the compound `COc1ccccc1CNc1nc(-c2ccccc2OC)nc2ccccc12`, the Potency is greater than 20 µM.

Take `COc1cccc(Nc2ncc3nc(-c4ccc(Cl)cc4)c(=O)n(C[C@H]4CCCO4)c3n2)c1`: the Potency was greater than 20 µM.

Take `CS(=O)(=O)N1CCC2(CC1)CN(c1cccc(-c3ccccc3)c1)C2`: the Potency was greater than 20 µM.

On to `COc1ccc(-n2c(=O)c(C)nc3cncnc32)cc1`, for which the Potency is greater than 20 µM.

Consider `O=S(=O)(c1ccccc1)N1CCC2(CC1)CN(Cc1ccccc1)C2`, for which the Potency is greater than 20 µM.

As to `O=C(c1cc(C(F)(F)F)cc(C(F)(F)F)c1)N1CCC2(CCCN(Cc3nccs3)C2)CC1`, the Potency is greater than 20 µM.

For `COc1cccc(-c2ccc3ncnc(NC4CCNCC4)c3c2)c1`, the Potency was greater than 20 µM.

As to `COCCNc1nc(-c2cccc(NS(C)(=O)=O)c2)nc2ccccc12`, the Potency is greater than 20 µM.

For the compound `O=C(c1ccncc1)N1CCC2(CCCN(Cc3ccccc3)C2)CC1`, the Potency is greater than 20 µM.

`COc1ccc(-n2c(=O)c(-c3ccc(F)cc3)nc3cnc(OC)nc32)cc1`: the Potency was greater than 20 µM.

Turning to `Cn1c(=O)c(-c2cc(F)cc(F)c2)nc2cncnc21`, the Potency is greater than 20 µM.

As for `COc1ccc(Oc2ncc3ncc(=O)n(Cc4cccs4)c3n2)cc1`, the Potency is greater than 20 µM.

In the case of `CS(=O)(=O)Nc1cccc(-c2nc(Nc3ccccc3)c3ccccc3n2)c1`, the Potency is greater than 20 µM.

On to `Cc1cnc(CNc2ncnc3ccc(-c4ccccc4CN(C)C)cc23)cn1`, for which the Potency was greater than 20 µM.

Turning to `COc1ccc(-n2c(=O)c(-c3ccc(Cl)cc3)nc3cncnc32)cc1`, the Potency was greater than 4 µM.

With `COc1ccccc1-c1cncnc1NCc1cnc(C)cn1`, the Potency is greater than 20 µM.

As for `O=C(c1cc(C(F)(F)F)cc(C(F)(F)F)c1)N1CCC2(CC1)CCN(c1ccccn1)CC2`, the Potency was greater than 20 µM.

On to `Cc1noc(C)c1-c1ccc2ncnc(NC3CCNCC3)c2c1`, for which the Potency is greater than 20 µM.

In the case of `COc1ccc(-n2c(=O)cnc3cnc(N4CCN(C)CC4)nc32)cc1`, the Potency is greater than 20 µM.

Take `CC(C)NC(=O)N1CCC2(CC1)CCN(C(=O)c1cccn1C)CC2`: the Potency is greater than 20 µM.

In the case of `c1cncc(-c2ccc3ncnc(NCCN4CCOCC4)c3c2)c1`, the Potency was greater than 20 µM.

Regarding `COCC(=O)N1CCC[C@@]2(CCN(c3ccccc3)C2)C1`, the Potency is greater than 20 µM.

Consider `COc1ccc(Oc2ncc3nc(-c4cccs4)c(=O)n(CCC#N)c3n2)cc1`, for which the Potency is greater than 20 µM.

With `CN(Cc1ccco1)c1nc(-c2ccoc2)nc2ccccc12`, the Potency was greater than 20 µM.

As to `COCCn1c(=O)c(-c2cc(F)cc(F)c2)nc2cnc(N3CCOCC3)nc21`, the Potency is greater than 20 µM.

On to `O=C(Nc1cccc(F)c1)N1CCC2(CC1)CCN(C(=O)c1ccncc1)CC2`, for which the Potency is greater than 20 µM.

These data come from PubChem BioAssay (NCATS).
